# Bioassay records from PubChem BioAssay.
# A selection: hits, their analogues and other compounds. The true share with any hit is near 2.9%.
# PLCb3 inh = blocks human PLC-beta3 enzyme activity; Q01970; Purified PLC-beta3, fluorogenic substrate, fluorescence; inhibition, % at 12.2 µM; actives 0.18% (n = 370,000); in the data active = inhibition above about 11%;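 note: 0% = median of compound wells on plate and 100% = full blocker control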
# ADAM17 inh = inhibitors of human ADAM17. P78536. recombinant ADAM17, EDANS/DABCYL FRET peptide cleavage. inhibition, % at 6.95 µM. actives 0.83% (n = 370,000). AID 720648;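 active = inhibition above the mean of compounds lying between control limits plus 3 SD, set per campaign, cut at about 8.5% in these data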;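 note: 0% = DMSO-only wells as the low control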
# Target sequence (P78536 215-824 limits assumed): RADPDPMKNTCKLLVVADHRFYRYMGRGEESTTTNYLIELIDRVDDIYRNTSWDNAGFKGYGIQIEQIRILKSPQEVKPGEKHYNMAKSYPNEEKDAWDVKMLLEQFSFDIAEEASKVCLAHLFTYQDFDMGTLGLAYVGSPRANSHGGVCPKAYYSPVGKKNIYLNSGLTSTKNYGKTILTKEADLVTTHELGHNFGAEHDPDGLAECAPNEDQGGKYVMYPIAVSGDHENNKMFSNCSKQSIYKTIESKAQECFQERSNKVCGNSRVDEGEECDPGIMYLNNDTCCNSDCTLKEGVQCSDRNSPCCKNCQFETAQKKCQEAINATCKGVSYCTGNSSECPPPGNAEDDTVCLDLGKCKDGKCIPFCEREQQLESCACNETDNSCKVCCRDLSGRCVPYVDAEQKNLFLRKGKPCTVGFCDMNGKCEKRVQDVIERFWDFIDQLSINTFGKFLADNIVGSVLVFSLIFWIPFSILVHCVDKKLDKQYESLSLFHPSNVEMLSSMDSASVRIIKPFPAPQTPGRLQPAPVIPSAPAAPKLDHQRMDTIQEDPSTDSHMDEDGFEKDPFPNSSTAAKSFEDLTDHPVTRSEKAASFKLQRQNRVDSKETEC
# PLC-gamma1 inh = blocks human PLC-gamma1 enzyme activity; purified PLC-gamma1, fluorogenic substrate, fluorescence; inhibition, % at 12.2 µM; actives 0.84% (n = 370,000); in the data active = inhibition above about 9.5%
# proKLK7 act = proKLK7 (human) activation, primary screen; AID 652039; activation, % at 7 µM; purified proKLK7, EDANS-DABCYL substrate fluorescence; 100% is mature enzyme control, 0% vehicle; actives 0.9% (n = 370,000); P49862;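 active = activation above the mean of all tested compounds plus 3 SD, computed per campaign excluding outliers beyond control limits, cut at about 13% in these data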
# ADAM10 inh = inhibits human ADAM10. O14672. recombinant ADAM10, EDANS/DABCYL FRET peptide cleavage, 3 h. inhibition, % at 7 µM. actives 0.62% (n = 370,000);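 active = inhibition above a per-campaign cutoff equal to the mean of compounds falling between control-based bounds plus 3 SD, cut at about 20% in these data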;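 note: 0% = DMSO wells while the 100% control is not disclosed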
# ADAM10 ctr = ADAM10 inhibition, counter-screen for ADAM17 exosite hits. shares compounds with ADAM17 inh. recombinant ADAM10, EDANS/DABCYL FRET peptide cleavage, 3 h. inhibition, % at 6.95 µM. actives 47% (n = 2,900);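 active = mean inhibition over the triplicate runs exceeds the activity threshold set in the earlier primary screen, cut at about 20% in these data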;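 note: 0% = DMSO wells and 100% = marimastat wells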
# ADAM17 confirm = human ADAM17 inhibition, confirmation | recombinant ADAM17, EDANS/DABCYL QFRET peptide cleavage | actives 65% (n = 2,900) | shares compounds with ADAM17 inh | inhibition, % at 6.95 µM;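 active = mean inhibition across replicates above the hit cutoff set in the primary screen, cut at about 8.5% in these data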;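 note: 0% = DMSO wells and 100% = marimastat wells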
# Starred values were filed as active, the others as inactive; . = no result shown.
SMILES,PLCb3 inh,ADAM17 inh,PLC-gamma1 inh,proKLK7 act,ADAM10 inh,ADAM10 ctr,ADAM17 confirm
COc1cc2c(cc1NC(=O)COC(=O)[C@@H](NS(=O)(=O)c1ccccc1)C(C)C)oc1ccccc12,-2,11*,-4,-14,19,-5,5
O=C(COCc1ccccc1)NC1CCCCN(Cc2ccc(Cl)cc2)C1=O (stereo not given),-2,-1,2,0,-4,.,.
CCCCCC(=O)N1C[C@@H](n2cc(-c3ccc(F)cc3)nn2)[C@H](O)C[C@@H]1c1ccc(Cl)cc1,5,11*,3,0,15,29*,17*
Cc1cc(C)c(S(=O)(=O)Nc2ccc3c4c(cccc24)CC3)c(C)c1,-8,9.3*,-1,0,14,17,12*
COc1cc(C(=O)Nc2ccc3nc(N4CCN(C)CC4)cc(C)c3c2)cc(OC)c1OC,-32,-1,-21,0,-10,.,.
COCC(C)n1c(C)cc(C(=O)CSc2nnc(Nc3ccccc3F)s2)c1C (stereo not given),2,15*,6,1,15,1,2
COc1cc(NS(=O)(=O)c2ccc(NS(=O)(=O)c3ccc(NC(C)=O)cc3)cc2)nc(OC)n1,-5,0,-1,0,3,.,.
COc1ccc(-c2cc(N)n(S(=O)(=O)c3ccc(C)cc3)n2)c(OC)c1,3,1,5,0,1,.,.
COc1ccc(C(=O)ON=C2CCN(c3ccc([N+](=O)[O-])cc3)CC2)cc1,3,1,3,0,9,.,.
Nc1ccc2nc(CCCCCCCCc3nc4ccc(N)cc4[nH]3)[nH]c2c1,-10,13*,-2,0,11,4,3
CCn1c2ccccc2c2cc(NC(=O)COC(=O)c3cc(Cl)cc(Cl)c3)ccc21,2,0,-2,-1,-5,.,.
COC(=O)[C@]12C[C@H](CC(=O)NCc3cccc4ccccc34)C(=O)N(Cc3ccco3)C1=C[C@H](C(C)C)O[C@@H]2C1CC1,1,7,3,0,12,.,.
Cc1cc(N2CCCC2=O)cc(C)c1S(=O)(=O)NCCOc1ccc(C(C)(C)C)cc1,2,11*,1,-1,16,8,6
O=C(/C=C/c1ccc(Cl)cc1Cl)NCCSCc1ccccc1,0,5,1,-1,13,.,.
O=C(NCc1ccc(F)cc1)c1cc(C2CCCN(C(=O)c3cccs3)C2)on1 (stereo not given),-1,-3,-1,0,-10,.,.
CC1CCCCN1C(=O)N[C@@H](Cc1ccccc1)C(=O)O (stereo not given in full),1,-5,4,0,-5,.,.
CC(C)CNC(=O)OCc1cn(Cc2ccccc2C(F)(F)F)nn1,0,-8,-2,0,-7,.,.
COc1cc(-c2c(C#N)c(N)nc3c2CCCC3)ccc1O,-23,-5,-24,1,-8,.,.
O=C(CCNS(=O)(=O)c1ccccc1C(F)(F)F)N1CCN(C(c2ccccc2)c2ccccc2)CC1,-4,8.9*,3,0,9,30*,18*
COc1ccc(CC(=O)N2CCC(Nc3nc4ccccc4n3Cc3ccc(F)cc3)CC2)cc1,9,11*,8,1,13,21*,12*
COCCOc1ccc(C(F)(F)F)cc1NC(=O)CN1C(=O)NC(C)(c2ccc3c(c2)OCO3)C1=O (stereo not given),-6,12*,5,0,18,19,12*
COc1ccc(-c2nn(-c3ccccc3)cc2/C=N/NC(=O)c2cccc(S(=O)(=O)Nc3ccccc3Cl)c2)cc1,-264,9.2*,-161,-11,-36,-218,-31
Cc1cc(-c2nnc(SCC(=O)Nc3ccccc3F)n2N)n[nH]1,-7,2,0,0,-8,.,.
CSC1=C(C#N)C(C)C2=C(CC(C)(C)CC2=O)N1 (stereo not given),-62,-14,-52,2,-24,.,.
O=C(Cc1ccc(Cl)cc1)Nc1cccnc1Cl,3,-3,-1,-1,0,.,.
SMILES,PLCb3 inh,ADAM17 inh,PLC-gamma1 inh,proKLK7 act,ADAM10 inh,ADAM10 ctr,ADAM17 confirm
CC(=O)c1cccc(-c2ccnc3c2CC(C(=O)Nc2cccc(Oc4ccccc4)c2)O3)c1 (stereo not given),-5,9.4*,-2,1,18,25*,9.9*
COc1cccc(CNC(=O)CCS(=O)(=O)c2ccc3c(c2)NC(=O)CS3)c1,-1,8.7*,3,0,1,-9,0
CCCc1cc(C(=O)Cc2ccc(F)cc2)c(O)cc1O,-45,7,-37,-2,17,.,.
O[C@@H]1CN(CC2CCCCC2)[C@@H](c2ccccc2)C[C@H]1n1cc(-c2ccc(F)cc2)nn1,0,-3,1,-1,-4,.,.
CC(C)(C)S(=O)N1Cc2cc(C(=O)NCC(F)(F)F)nc(-c3cccc(-c4cccc(F)c4)c3)c2[C@H]1CCO (stereo not given in full),0,10*,3,0,17,20*,11*
Cc1ccc(CN2CCCCC(NC(=O)c3ccc(F)cc3)C2=O)cc1 (stereo not given),-3,2,0,0,3,.,.
Cn1cnnc1SCC(=O)c1cccc([N+](=O)[O-])c1,9,8.7*,5,0,10,2,3
CC(C)=CCc1c2c(c3occ(-c4ccc(O)cc4)c(=O)c3c1O)C=CC(C)(C)O2,6,9.5*,5,0,19,21*,15*
O=C(CSc1nc(Nc2ccccc2)nc(N2CCOCC2)n1)Nc1cccc([N+](=O)[O-])c1,-1,10*,-2,0,15,38*,22*
Cc1ccccc1-c1cc2nc(Oc3cccc4ccccc34)n(C)c(=O)c2s1,-1,9.2*,7,-1,1,15,9.5*
Cc1ccc(SCc2cc(=O)c3c(=O)n(-c4ccccc4)[nH]c3[nH]2)cc1,-2,10*,5,0,2,22*,14*
COc1cc(C(O)c2nc(-c3ccc(F)cc3OC)cs2)ccc1F (stereo not given),-4,12*,-2,0,3,26*,14*
COc1ccc(NC(=O)C2=CC(c3ccc(OC)cc3)=NS(=O)(=O)N2C)cc1,-2,10*,1,1,11,17,7
CC(C)(C)OC(=O)N(Cc1ccccc1)Cc1ccccc1OCc1cccc(NC(=O)C2CC2)c1,-2,9.5*,4,0,9,20*,18*
COc1ccc(-c2cc(C3CCN(c4ccc(C(C)=O)cc4[N+](=O)[O-])CC3)[nH]n2)cc1,3,13*,6,1,33*,32*,19*
COCCN(C(=O)C1CCC1)c1c(N)n(CC(C)C)c(=O)[nH]c1=O,-2,-3,-1,-1,-6,.,.
O=C(OCc1cn(Cc2ccc(F)cc2F)nn1)N1CCCC1,0,-6,3,0,-15,.,.
